Measured values as given in PubChem BioAssay (NCATS).
Results filed as inconclusive are left out. The call rests on the fitted dose curve; in most records, active means well fitted curve in either direction with a large enough effect (not every such curve was filed as active); inconclusive means small, poorly fitted or top-dose-only effect, or another doubt; inactive means flat fitted curve, though single readings scatter.

Assay: Stat Signaling Pathway (AID 446)
Conditions: ME-180 (cervical carcinoma) SIE beta-lactamase reporter, IL-6 stimulated, 5 h; at 17.2 µM (top of the series) unless noted
Protocol: NCGC Assay Overview: The IL-6/STAT signaling pathway was assayed in ME-180 cervical carcinoma cells by a beta-lactamase reporter gene controlled by a STAT Inducible Element (SIE). This reporter is induced by IL-6 at 40 pM AC50 and inhibited by the pan JAK inhibitor, 2-(1,1-Dimethylethyl)-9-fluoro-3,6-dihydro-7H-benz[h]-imidaz[4,5-f]isoquinolin-7-one, at approximately 10 nM AC50. Plated cells were incubated overnight and on the following day, stimulated with 40 pM IL-6 for 5 hrs. The assay was screened at the AC50 of IL-6 activation to identify both inhibitors and activators of IL-6/STAT signaling.
NCGC Assay Protocol Summary: Cells were trypsinized, washed in assay medium (AM, OPTI MEM with 0.5% fetal bovine serum, 0.1 mM nonessential amino acids, 1 mM sodium pyruvate, 10mM HEPES pH 7.3, 100U/ml penicillin, and 100 ug/ml streptomycin) and suspended at 6 x 10e5/ml in AM. Approximately […] cells in 5 uL/well was dispensed into 1536 well plates and the cells were incubated overnight at 37 C. 23 nL of compound were delivered by a pin tool and 1 uL of IL-6 (40 pM final concentration in AM) was added. After centrifugation at 1000 rpm for less than a minute, plates were incubated at 37C for 5 hrs. One uL of detector mix (LiveBLAzerTM, Invitrogen) was added, the plates incubated at room temperature for 2.5 hrs, and fluorescence intensity at 460 and 530 nm emission was measured at 405 nm excitation by an Envision (Perkin Elmer) or Safire II (Tecan). Data were normalized by GeneData to the controls for AC90 stimulation (300 pM IL-6) and to AC90 inhibition (125 nM Jak inhibitor, 40 pM IL-6 in AM).
On the % scale 0 is the no-effect control and ±100 the full control effect.

activity, negative = inhibition, inactive:
O=C1C=C(O)CC(c2ccco2)C1 (stereo not given) 3.18%
CCSc1nc(O)c(C2OC(=O)c3c2ccc(OC)c3OC)c(=O)n1-c1ccccc1 (stereo not given) -4.52%
CC(C)C1Cc2c(sc3c2c(=O)n(-c2ccccc2)c2nncn32)CO1 (stereo not given) 5.31%
CC(NC(=O)Nc1cccnc1)(C(F)(F)F)C(F)(F)F -3.14%
CCOc1ccc(-c2nc(C#N)c(NCC(C)C)o2)cc1 -7.96%
C=CCn1c(-c2ccccc2)n[nH]c1=S 3.46%
CCOC(=O)COc1ccc(Oc2nc(C)cc(OC)n2)nn1 -0.709%
CC1(C)Cc2c(sc3ncn4nnnc4c23)CO1 2.69%
CSc1nc2sc3c(c2c2nnnn12)CCC3 9.44%
Clc1ccc(Cl)c(-c2ccc(/C=N/c3ncn[nH]3)o2)c1 -6.04%
CCCCC(=O)Nc1c(O)c2ccccc2[nH]c1=O 1.28%
O=C(Nc1ccccn1)c1ccc(=O)[nH]n1 1.32%
N#CC1=C(N)N2C(=C(C#N)C1c1ccccc1)Sc1ccccc12 (stereo not given) 3.71%
O=c1[nH]cnc2cc(-c3ccccc3)sc12 9.54%
CCCOc1ccc(Cc2nn[nH]n2)cc1 2.28%
O=C(O)c1cc(Cl)cc(Cc2cc(Cl)cc(C(=O)O)c2O)c1O -2.39% [at 7.69 µM]
N#CCSc1nc2c(cc1C#N)CCCCCC2 5.36%
O=C(C1CC1(c1ccccc1)c1ccccc1)N1CCOCC1 (stereo not given) 0.797%
COc1ccc(/C(O)=C2\C(=O)C(=O)N(c3cc(C)on3)C2c2cccc(OC)c2OC)cc1C (stereo not given) -17.9%
CCOC(=O)CSC1=C(C#N)C(=O)NC2(CCCCC2)S1 8.1%
CCCCNC(=O)c1cc2n(n1)C(C(F)(F)F)CC(c1ccccc1)N2 (stereo not given) -0.224%
CCC(=O)Oc1ccc(C(CC)C(CC)c2ccc(OC(=O)CC)cc2)cc1 (stereo not given) -3.77%
Clc1ccc(-n2ncc3c(NCc4ccccn4)ncnc32)cc1 -20.2%
O=C(O)CC(C(=O)OCC1CCCO1)N1CCOCC1 (stereo not given) -0.575%
COC(=O)c1cc(=O)n2c(-c3ccc(OC)cc3)csc2n1 5.85%
CCOc1cccc(-c2nnc3sc(COc4ccccc4)nn23)c1 -10.6%
O=C(c1ccccc1)c1cc(-c2ccccc2)on1 -7.84%
Cc1cc(=O)oc(C)c1C(=O)Nc1cccc2nonc12 -0.713%
COC(=O)c1sc(NC(=O)c2oc3ccccc3c2C)nc1C 18.1%
COc1ccc(C(CC(=O)N2CCOCC2)C(C)C)cc1 (stereo not given) -3.69%
C(=N\n1cnnc1)/c1cccnc1 12.5%
Cc1cc2ccccc2cc(C)c1=O -25.4%
CCc1nc(NC2CCCCC2)c(C#N)c2c1COC(C)(C)C2 7.37%
NC(=O)CSc1c[nH]c2ccccc12 -0.854%
CN(C)c1nc2sc3c(c2c(=O)n1C)CC(C)(C)OC3 10.9%
CC(C)c1nc2n[nH]c(N)c2c2c1CCC2 -1.39%
CCCN1C[C@@H](CSC)C[C@H]2c3cccc4[nH]cc(c34)C[C@@H]21 -10.6% [at 38 µM]
Cn1ncc2nnn(-c3ccccc3)c(=O)c21 3.98%
CCOC(=O)C1=C(C)N=C2SC(C)C(=O)N2C1c1ccc(OC(C)=O)c(OC)c1 (stereo not given) -17.1%
COc1cccc(OC)c1OCCNC[C@@H]1CSc2ccccc2O1 -23.8% [at 38 µM]
